In PubChem BioAssay (NCI):
This is part of a sample that, as a whole, favours compounds with a hit. Of some 83,000 tested, about 20% had one in any assay.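 The test compound was applied at a single concentration to cells in 96-well plates for 48 hours, and percent growth was recorded.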

Key:
Experiment in all cases: NCI-60 one-dose screen, 48 h (100 = growth as untreated, 0 = no growth, -100 = all killed); active = growth percent below 10; inactive = the rest
NCI-H322M lung = conditions: 10 µM unless noted
HOP-62 NSCLC = conditions: 10 µM unless noted
NCI-H522 lung = conditions: 10 µM unless noted
A549/ATCC NSCLC = conditions: 10 µM unless noted
COLO 205 colon = conditions: 10 µM
SNB-75 CNS = conditions: 10 µM unless noted
SK-MEL-2 melanoma = conditions: 10 µM unless noted
TK-10 renal = conditions: 10 µM unless noted
SR leukemia = conditions: 10 µM
OVCAR-4 ovarian = conditions: 10 µM unless noted
SK-OV-3 ovarian = conditions: 10 µM unless noted
IGROV1 ovarian = conditions: 10 µM
NCI/ADR-RES ovarian = conditions: 10 µM unless noted
NCI-H226 lung = conditions: 10 µM unless noted
MALME-3M melanoma = conditions: 10 µM unless noted
EKVX NSCLC = conditions: 10 µM unless noted
OVCAR-5 ovarian = conditions: 10 µM unless noted
HOP-92 NSCLC = conditions: 10 µM unless noted
ACHN renal = conditions: 10 µM unless noted

Measured: growth

COc1cc(CNCCc2ccc(Cl)cc2)cc(OC)c1O
inactive: NCI-H322M lung 78.9% | HOP-62 NSCLC 83.3% | NCI-H522 lung 16.1% | A549/ATCC NSCLC 89.8% | COLO 205 colon 77.5% | SNB-75 CNS 44.6% | SK-MEL-2 melanoma 27.8% | TK-10 renal 79.6% | SR leukemia 14.5% | OVCAR-4 ovarian 69% | SK-OV-3 ovarian 82.7% | IGROV1 ovarian 81.3% | NCI/ADR-RES ovarian 44.8%

CC(=O)O[C@H]1CC[C@H]2[C@@H]3CC[C@H]4CC=C(C)C[C@]4(C)[C@H]3CC[C@]12C
inactive: NCI-H226 lung 103% | NCI-H522 lung 92.4% | A549/ATCC NSCLC 107% | COLO 205 colon 110% | MALME-3M melanoma 106% | SNB-75 CNS 110% | EKVX NSCLC 116% | TK-10 renal 108% | OVCAR-5 ovarian 92.1% | IGROV1 ovarian 107% | NCI/ADR-RES ovarian 109%

N#CC1c2ccccc2C=CN1C(=O)c1ccc(N(CCCl)CCCl)cc1 (stereo unspecified)
inactive: NCI-H226 lung 78.2% | HOP-62 NSCLC 91.1% | HOP-92 NSCLC 81% | NCI-H522 lung 69% | A549/ATCC NSCLC 79% | COLO 205 colon 103% | MALME-3M melanoma 85.4% | SNB-75 CNS 79.6% | SK-MEL-2 melanoma 104% | EKVX NSCLC 86.8% | TK-10 renal 107% | ACHN renal 86.9% | SR leukemia 86.6% | OVCAR-5 ovarian 98.6% | OVCAR-4 ovarian 96.7% | IGROV1 ovarian 98.2% | NCI/ADR-RES ovarian 83.4%
